Source: PubChem (Broad Institute)
aSyn 5UTR act – Activators via SNCA 5'UTR binding, MLPCN; alpha-synuclein 5'UTR reporter, activators screen; activity score, % (tested at 7.5 µM), hits read low; hit rate 7.1% among 300,000; AID 1814; in the data active means activity score below about -60%
A number is an active result; 0 = inactive. Only a sample is shown.

SMILES	aSyn 5UTR act
O=C(CSc1nc(-c2ccc(F)cc2)cs1)N1CCOCC1	-119
Oc1ccc(Br)cc1C1Nc2ccccc2S1 (stereo unspecified)	-84
CC(=O)COc1ccc2c(C)c(C)c(=O)oc2c1	-118
C#CCNC(=O)/C=C/c1ccc(OC)cc1	-75
CC1Oc2ccccc2N(CC(=O)Nc2ccc3c(c2)OCCO3)C1=O (stereo unspecified)	-77
Cc1c(C(=O)Nc2ccccc2[N+](=O)[O-])csc1-c1ccccc1	-142
COc1ccc2nc(NC(=O)c3cc(C)oc3C)sc2c1	-140
CC12CCC(C(=O)Nc3nc4ccc(Br)cc4s3)(OC1=O)C2(C)C (stereo unspecified)	-92
CC(=O)OC(CC(=O)O)C[N+](C)(C)C (stereo unspecified)	0
COC(=O)c1sccc1N/N=C/c1ccc(OC)c(OC)c1OC	-140
COc1ccc(C(=O)CNc2ccccc2C#N)cc1	-93
COc1cc(NC(=S)NC(=O)c2c(OC)cccc2OC)ccc1NC(=O)c1cccs1	-94.5
O=C1c2ccc3c4c(ccc(c24)C(=O)N1CCCCO)C(=O)N(CCCCO)C3=O	0
CCCNC(=O)c1cc(-c2ccc(OC)cc2)on1	-160
Cc1ccc(OCc2ccc(C(=O)Nc3nccs3)o2)cc1C	-110
O=C1CCC(=O)N1c1ccc(-c2nc3ccccc3s2)cc1	-120
O=C1CN(C(=O)OCc2ccccc2)c2ccccc2N1	-89
CC(C)(C)c1cc(C(=O)N/N=C/c2ccco2)n[nH]1	-146
BrC(=C\c1ccccc1)/C=N/Nc1nc2ccccc2[nH]1	-158
CC(=O)c1ccc(Oc2ncnc3sccc23)cc1	-147.8
COc1ccc2c(COC(=O)c3n[nH]c4ccccc34)cc(=O)oc2c1	-180.4
CC(=O)N(c1nnc(-c2cccc(C)c2)s1)C1CCCC1	-160
O=C(CC(Nc1ccc(F)cc1)c1ccccc1)c1ccccc1 (stereo unspecified)	-89.2
O=C(NCc1ccccn1)c1ccc(-c2ccccc2)cc1	-106.6
Cc1cc(-c2nnc(SCC(=O)Nc3ccccn3)o2)no1	-72
SMILES	aSyn 5UTR act
Cc1ccc(-c2cc(C(=O)Nc3cc(C)ccc3C)[nH]n2)c(O)c1	-86
O=C(c1cc(COc2ccc(F)cc2F)on1)N1CCSCC1	-117
COc1ccc(NC(=O)Nc2ccccc2F)cc1	-134
CC(C)c1[nH]nc2c1C(c1ccco1)C(C#N)=C(N)O2 (stereo unspecified)	-133
O=C1/C(=C/c2ccco2)CCc2ccccc21	-140
O=C(Nc1ccccc1)Nc1cccc(Cl)c1Cl	-237
CC(=O)Oc1ccc(/C=C2/Oc3ccccc3C2=O)cc1	-75
Cc1ccc(-c2nnc(SCC(=O)N3CCCC3)o2)cc1C	-83
O=C(N/N=C/c1ccc2ccccc2c1)c1ccc(COc2ccc3c(c2)CCC3)o1	-72.3
C/C(NC(=O)c1ccccc1F)=C1\C(=O)C[C@@H]2[C@H]1C2(C)C	-174
CCc1nccn1CCC(=O)N1CCCC(N2CCN(c3cccc(Cl)c3)CC2)C1 (stereo unspecified)	-67
COc1cc(C)ccc1OCc1cc(C(=O)NCCN2CCOCC2)no1	-123.9
O=C(c1ccc(-c2ccc([N+](=O)[O-])cc2)o1)N1CCCCC1	-106
CCCCN1CN=C(Nc2nc3ccccc3o2)NC1	-136
COc1cccc(N(C(=O)c2nc3nccc(C)n3n2)c2nc3ccccc3s2)c1	-185
CCN(CC)S(=O)(=O)c1ccc(Nc2nc3ccccc3n3nnnc23)cc1	-86.6
Cc1nnc(Oc2ccccc2F)c2ccccc12	-94
CC1=NN(C(N)=S)C(=O)C1N=Nc1ccc(Cl)cc1 (stereo unspecified)	-143
Cc1ccc2nc(-c3ccc(N4C(=O)CC(N5CCC(C(N)=O)CC5)C4=O)cc3)sc2c1 (stereo unspecified)	-72
O=C(NNC(=S)Nc1cccc(Cl)c1)c1ccccc1	-104
O=c1c2ccccc2sn1-c1ccccc1	-115.1
COc1cccc(C(=O)O/N=C(\N)c2ccc(C)cc2)c1	-211
O=C(Nc1cccc(-c2nc3ccccc3s2)c1)c1cccs1	-63
NC(=O)c1cc(-c2csc(-c3cccnc3)n2)ccc1O	-102.5
OCCOCCNc1ncnc2c1cnn2-c1ccccc1	-137
SMILES	aSyn 5UTR act
CCC(=O)Nc1cccc(-c2cnc3ccccc3n2)c1	-122
Cc1ccc2c(c1)C(N1CCCC1=O)CC(c1ccco1)N2 (stereo unspecified)	-171
COC(=O)N1N=C(c2ccccc2)CC1(O)C(F)(F)F (stereo unspecified)	-65
Cc1ccc(NC(=O)c2noc3c2CCc2ccccc2-3)cc1	-205.2
CC(C)CC(=O)Nc1ccc(-c2nnn(CC(=O)NCc3ccco3)n2)cc1	-102
Cc1cc(NC(=O)Nc2ccccc2Cl)no1	-74
N#CC(C#N)=Cc1c(N2CCN(c3ccccc3)CC2)nc2ccccn2c1=O	-72.1
C=CCc1ccc(OCc2ccc(C(=O)OC)o2)c(OC)c1	-121
COc1ccc2nc(NC(=O)c3cccnc3SC)sc2c1	-130
CC1CCN(c2ccc(NC(=O)c3ccccc3[N+](=O)[O-])cc2)CC1	-70
Brc1ccc(-c2csc(/N=C/N3CCOCC3)n2)cc1	-90
Nc1nnc(C(=O)c2ccccc2N)s1	-123
CCOC(=O)c1ccc(NC(=O)C23CCC(C)(C(=O)O2)C3(C)C)cc1 (stereo unspecified)	-106
CCOC(=O)c1c(C)[nH]c(C(=O)COC(=O)C2(C)CC2(Cl)Cl)c1C (stereo unspecified)	-170.9
C/C(=N\NC(=O)C(C)n1nc(C)c([N+](=O)[O-])c1C)c1ccccc1O (stereo unspecified)	0
Cc1ccc(N(C(=O)c2cc3ccccc3oc2=O)C2C=CS(=O)(=O)C2)cc1 (stereo unspecified)	-107
COc1cccc2sc3ccc(NCc4ccc5c(c4)OCO5)cc3c(=O)c12	-63
Cc1ccc(NC(CC(=O)c2ccccc2)C(=O)O)cc1Cl (stereo unspecified)	-125
Nc1c(-c2ccccc2)n[nH]c1-c1ccccc1	-219
CCCCOc1ccc(-c2ncc([N+](=O)[O-])cn2)cc1	-133
COc1ccc(-c2cc3ccccc3s2)cc1[C@H]1[C@H]2C=CC[C@@H](C)[C@@H]2C(=O)N1Cc1ccccc1	-107
CC(=O)c1cccc(NC(=O)c2ccc3ccccc3c2)c1	-145
CN(C)c1ccc(/C=C(/C#N)C(=O)NCc2ccccc2)o1	-96.2
COc1ccc(C(=O)/C(=C/N(C)C)S(=O)(=O)c2ccccc2)cc1	-160.5
CCOC(=O)c1ccc(-c2ccc(CO)o2)cc1	-132
SMILES	aSyn 5UTR act
Cc1ccccc1OCc1nc2ccccc2[nH]1	-138.1
NC(=S)N/N=C/c1coc2c(ccc3ccccc32)c1=O	-74
CSc1nc(N)nc(SCC(=O)OC(C)C)c1C#N	-82
O=C(c1ccco1)N1CCCC(Nc2ccc3c(c2)OCCO3)C1 (stereo unspecified)	-79
COc1ccc(-c2nc3ccccn3c2C=O)cc1	-109.7
Cc1ccc(O)c(/C=N/NC(=O)c2[nH]ncc2Br)c1	-113
Cc1ccc(CSc2ccc(-c3cccs3)nn2)cc1	-99
C/C(=N/NC(=O)c1ccccc1)C1=C(O)CC(C)(C)CC1=O	-94.9
COC(=O)c1sccc1NC(=O)/C=C/c1ccc(Cl)cc1	-197.4
Cc1cccc(-n2ncc3c(N4CCOCC4)ncnc32)c1	0
CN(C)C=Nc1ncc2c([nH]c3ccccc32)c1C#N	-113
CSCc1ccc(C(=O)Nc2ccc(C(N)=O)cc2)cc1	-141.4
